PubChem BioAssay AID1159580 (chemical genetic matrix, 2015)
“And” between values parts separate entries of the source, which are not always exact repeats. Identical values can stand only once. In all, about 5,500 compounds went through this assay and about 2,000 (36%) were called active. Roughly 18% stayed inconclusive and do not appear here. Cut-off read from the data, not from the text of the source: active = normalized growth mostly below about 0.91 (no sharp cut-off); inconclusive = no clear call, values can overlap the other calls; inactive = mostly above about 0.92. Some of the results follow.

Assay: chemical genetic growth profiling, strain panel (AID 1159580);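 note: tested at 20 µM; growth read once vehicle control cultures reached saturation at 30 °C; 1 = growth at the plate median or of vehicle wells; lower values mean less growth of the strain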
Settings: S. cerevisiae deletion strains, growth OD

Measured: normalized growth

CN(C)CCC=C1c2ccccc2CCc2ccccc21
inactive: locus YAL013W, strain DEP1, active compounds read low 0.992 | locus YAL030W, strain snc1, active compounds read low 0.995 | locus YAL040C, strain CLN3, active compounds read low 1 | locus YBL061C, strain skt5, active compounds read low 0.991 | locus YBR009C, strain hhf1, active compounds read low 0.913 | locus YBR021W, strain FUR4, active compounds read low 1 | locus YBR023C, strain chs3, active compounds read low 0.975 | locus YBR171W, strain sec66, active compounds read low 0.969 | locus YBR229C, strain ROT2, active compounds read low 1 | locus YBR231C, strain swc5, active compounds read low 1 | locus YBR279W, strain paf1, active compounds read low 0.958 | locus YCL011C, strain gbp2, active compounds read low 0.946 | locus YCL016C, strain dcc1, active compounds read low 0.958 | locus YCL029C, strain bik1, active compounds read low 1 | locus YCL061C, strain MRC1, active compounds read low 0.993 | locus YCL069W, strain vba3, active compounds read low 0.987 | locus YCR088W, strain abp1, active compounds read low 0.953 | locus YDL005C, strain med2, active compounds read low 0.993 | locus YDL035C, strain GPR1, active compounds read low 1.02 | locus YDL040C, strain nat1, active compounds read low 0.989 | locus YDL074C, strain BRE1, active compounds read low 0.999 | locus YDL101C, strain DUN1, active compounds read low 1.01 | locus YDL134C, strain PPH21, active compounds read low 0.998 | locus YDL185W, strain tfp1, active compounds read low 1 | locus YDL192W, strain arf1, active compounds read low 0.996 | locus YDR001C, strain nth1, active compounds read low 0.963 | locus YDR069C, strain doa4, active compounds read low 0.955 | locus YDR101C, strain arx1, active compounds read low 0.995 | locus YDR159W, strain sac3, active compounds read low 0.962 | locus YDR162C, strain NBP2, active compounds read low 1.02 | locus YDR195W, strain ref2 1.07 | locus YDR297W, strain sur2, active compounds read low 0.975 | locus YDR318W, strain mcm21, active compounds read low 1 | locus YDR334W, strain swr1, active compounds read low 0.98 | locus YDR335W, strain msn5, active compounds read low 0.973 | locus YDR363W, strain ESC2, active compounds read low 1 | locus YDR388W, active compounds read low 1 | locus YDR392W, strain spt3, active compounds read low 0.922 | locus YDR502C, strain sam2, active compounds read low 0.992 | locus YEL003W, strain gim4, active compounds read low 0.978 | locus YEL037C, strain rad23, active compounds read low 0.984 | locus YEL061C, strain CIN8 (second series), active compounds read low 0.988 | locus YEL061C, strain CIN8, active compounds read low 1.01 | locus YER002W, strain NOP16, active compounds read low 1.01 | locus YER016W, strain bim1, active compounds read low 0.951 | locus YER110C, active compounds read low 1 | locus YER111C, strain swi4, active compounds read low 0.97 | locus YER155C, strain BEM2 (second series), active compounds read low 1 | locus YER155C, strain BEM2, active compounds read low 1 | locus YER167W, strain BCK2, active compounds read low 1.01 | locus YFR010W, strain ubp6, active compounds read low 0.94 | locus YGL078C, strain dbp3, active compounds read low 0.986 | locus YGL086W, strain mad1, active compounds read low 1 | locus YGL167C, strain pmr1, active compounds read low 0.995 | locus YGL173C, strain kem1, active compounds read low 0.966 | locus YGL227W, strain vid30, active compounds read low 0.994 | locus YGL240W, strain doc1, active compounds read low 0.999 | locus YGL248W, strain PDE1, active compounds read low 1.01 | locus YGL253W, strain hxk2, active compounds read low 0.953 | locus YGR078C, strain PAC10, active compounds read low 1 | locus YGR135W, strain pre9, active compounds read low 0.994 | locus YGR229C, strain SMI1, active compounds read low 0.975 | locus YGR252W, strain gcn5, active compounds read low 0.944 | locus YHR013C, strain ard1, active compounds read low 0.875 | locus YHR030C, strain SLT2, active compounds read low 1.01 and 1.08 | locus YHR079C, strain IRE1 (second series), active compounds read low 0.994 | locus YHR079C, strain IRE1, active compounds read low 1.05 | locus YHR094C, strain hxt1, active compounds read low 0.992 | locus YHR129C, strain ARP1, active compounds read low 1.01 | locus YHR142W, strain chs7, active compounds read low 0.919 | locus YHR200W, strain rpn10, active compounds read low 0.995 | locus YIL066C, strain RNR3, active compounds read low 1.02 | locus YIL073C, strain SPO22, active compounds read low 1.05 | locus YIL125W, strain kgd1, active compounds read low 0.997 | locus YIR030C, strain dcg1, active compounds read low 0.992 | locus YJL092W, strain hpr5, active compounds read low 0.979 | locus YJL095W, strain BCK1 (second series), active compounds read low 0.978 | locus YJL095W, strain BCK1, active compounds read low 1.01 and 1.05 | locus YJL115W, strain asf1, active compounds read low 0.974 | locus YJL129C, strain trk1, active compounds read low 1.01 | locus YJL134W, strain LCB3, active compounds read low 1.01 | locus YJL154C, strain vps35, active compounds read low 0.975 | locus YJL164C, strain tpk1, active compounds read low 0.974 | locus YJL166W, strain qcr8, active compounds read low 0.988 | locus YJL168C, strain set2, active compounds read low 1.01 | locus YJL187C, strain SWE1 (second series), active compounds read low 1.01 | locus YJL187C, strain SWE1, active compounds read low 0.985 | locus YJR043C, strain POL32, active compounds read low 1.01
active: locus YAL021C, strain ccr4, active compounds read low 0.896 | locus YAL026C, strain drs2, active compounds read low 0.894 | locus YDR137W, strain rgp1, active compounds read low 1.19 [resistant] | locus YER015W, strain faa2, active compounds read low 0.913 | locus YHR027C, strain rpn1, active compounds read low 0.864
